Compound activity: PubChem BioAssay, National Center for Advancing Translational Sciences (NCATS)
The list is not random: actives were taken first. Their share in the collection is about 19%.
Shiga toxin inh: blocks Shiga toxin action in Vero cells; Vero cells, Shiga toxin protein synthesis inhibition reporter; 290,000 tested, 9.2% active; inhibition, % at 38.7 µM; in the data active means inhibition mostly above about 28%, no sharp cut-off; inactive means mostly below about 43%
AMA1-RON2 inh: disrupts binding of P. falciparum AMA1 to RON2. AlphaScreen AMA1-biotinylated RON2 peptide binding. Potency, µM (top dose mostly 58.2 µM), hits mostly inhibitors. 360,000 tested, 0.2% active. AID 720542; further: nearly all actives have a fitted effect of over 45% in size
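AMA1 (3D7) with his tag at 25 nM final met compounds first, then biotinylated RON2 peptide at 25 nM; detection used donor plus acceptor beads, 10 µg/mL apiece, read by AlphaScreen after 30 min at room temperature.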
SARS PLP yeast: SARS-CoV PLP inhibition in yeast; S. cerevisiae expressing SARS-CoV PLpro, growth rescue; Potency, µM (series often up to 32.9 µM), actives largely listed as activators; 330,000 tested, 0.19% active; AID 485353; calls by dose curve; further: nearly all actives have a fitted effect of over 55% in size
Pf growth 48h: inhibits P. falciparum growth in the first generation, 48 h; P. falciparum luciferase growth in erythrocytes, 48 h; Potency, µM (highest dose often 28.7 µM), hits mostly inhibitors; 310,000 tested, 5.9% active; AID 504832
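Luminescence readout; reporter = integrated firefly luciferase in P. falciparum. RBC culture at 2% hematocrit, 0.1% parasitemia final, 37 C/5% CO2; decreased signal taken as growth inhibition.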
CHX counter: affects cycloheximide protein synthesis inhibition readout, counter-screen. AID 2314. 300,000 tested, 12% active. max response, %. cell reporter, cycloheximide protein synthesis inhibition counterscreen; in the data active means max response mostly above about 13%, no sharp cut-off; inactive means mostly below about 14%; further: read at 38.3 µM for the half of the compounds with a filed dose
Pf growth 96h: P. falciparum growth inhibition at 96 hours; P. falciparum luciferase reporter growth, 96 h; Potency, µM (top dose mostly 28.7 µM), hits mostly inhibitors; 320,000 tested, 6.9% active; AID 504834
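Delayed-death screen, second-generation endpoint: infected erythrocytes, 2% hematocrit, 0.05% parasitemia final; 96 hours at 37 C, 5% CO2; luciferase detection reagent; luminescence decrease equals reduced growth.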
A number is an active result; n = inactive; u = inconclusive; x = no result given; + = active, no number; [ ] = dose if it differs, or a comment. Unless noted, the call rests on the fitted dose curve; in most records, active means well fitted curve in the direction sought with a large enough effect; inconclusive means small, poorly fitted or top-dose-only effect, or another doubt; inactive means no such curve, though single readings can be large; an effect the other way counts as inactive or inconclusive.

SMILES	Shiga toxin inh	AMA1-RON2 inh	SARS PLP yeast	Pf growth 48h	CHX counter	Pf growth 96h
Nc1ccn([C@@H]2O[C@H](CNCC3=CCOc4ccc(O)cc43)[C@@H](O)[C@H]2O)c(=O)n1	x	n	x	x	x	x
CCOc1ccc(NC(=S)N(C)C)cc1	n	n	n	n	n	n
COc1ccc(OCCOCCOc2ccc(C)cc2[N+](=O)[O-])cc1	n	n	n	n	n	n
CCCOc1ccc(/C(O)=C2/C(=O)C(=O)N(CCCn3ccnc3)C2c2ccc(C)o2)cc1 (stereo not drawn)	n	n	n	n	n	n
COC(=O)c1cccc(NC(=O)CC2C(=O)NCCN2C(=O)c2ccc(F)cc2F)c1 (stereo not drawn)	n	n	n	u	n	n
CCOC(=O)[C@@H]1[C@H]2COc3ccc(Br)cc3[C@@H]2N2C(=O)N(c3ccc(OC)cc3)C(=O)[C@]12C	n	n	n	n	n	3.29µM
OC(CNC1CCCCC1)CN1CCN(CC(O)CNC2CCCCC2)CC1 (stereo not drawn)	n	x	n	n	n	x
Cc1ccc(S(=O)(=O)N(C)c2ccc(C(=O)NCC(c3cccs3)N3CCOCC3)cc2)cc1 (stereo not drawn)	n	n	n	u	n	10.4µM
CCOc1ccc(NC(=O)C[n+]2ccc(N(C)C)cc2)cc1	n	n	n	0.66µM	n	u
Cc1cc(OC(=O)c2ccco2)c2c3c(c(=O)oc2c1)CCCC3	n	n	n	x	n	3.7µM
COc1ccc(C2CC(c3ccccc3)=NN2C(=O)c2cccs2)cc1 (stereo not drawn)	75	n	n	u	73	u
O=C(COc1ccc(C(=S)N2CCOCC2)cc1Cl)Nc1ccccc1Cl	52	n	n	n	19	n
C[C@]12CC[C@H](O)C[C@H]1CC[C@@H]1[C@@H]2CC[C@]2(C)[C@@H](C3=CC(=O)OC3)CC[C@]12O	x	n	x	n	x	n
O=c1c2cc(Br)ccc2nc(-c2ccccc2)n1O	n	n	n	x	11.3	n
COCCNC(=S)N1CCN(Cc2ccc3c(c2)OCO3)CC1	n	n	n	n	n	u
COc1ccccc1/C=C\C(=O)NCC(=O)N/N=C/c1ccc(O)cc1O	n	n	n	u	n	n
COCCCNC(=O)c1ccc2c(c1)ncn2-c1ccc(C)cc1C	n	n	n	11.7µM	n	n
Cc1cc(C)c2c(=O)[nH]c(=O)n(Cc3ccccc3)c2n1	n	n	n	x	n	u
COc1ccc(OCC(=O)NNC(=O)c2cccc(O)c2)cc1	n	n	n	n	n	u
Nc1nc(SCC(=O)NC2CCCC2)[nH]c(=O)c1-c1ccccc1	n	x	n	x	n	n
CC(C)(C)n1nc2c(c1NC(=O)C1CC(=O)N(c3ccc(Cl)cc3)C1)CS(=O)(=O)C2 (stereo not drawn)	n	n	n	n	n	u
CN1C/C(=C/c2cccnc2)C(=O)/C(=C/c2cccnc2)C1	n	n	n	u	25	u
NNCCc1ccccc1	110	n	n	u	47	u
CCOC(=O)CSC(=S)NC(=O)c1ccc(OC)cc1	n	n	n	n	n	n
COC(=O)c1cc2c(cc1N)OCCO2	n	n	n	n	25.4	n
SMILES	Shiga toxin inh	AMA1-RON2 inh	SARS PLP yeast	Pf growth 48h	CHX counter	Pf growth 96h
O=C(CCn1c(=O)oc2ccc(Cl)cc21)N1CCN(c2ccccc2)CC1	n	n	n	n	n	n
Cc1ccccc1-c1nc(-c2ccccn2)no1	n	n	n	n	n	u
COc1cccc(NC(=O)C2CCN(C(=O)[C@@H]3Cc4ccccc4CN3)CC2)c1	n	n	n	u	38.2	u
COc1ccc(-c2ccc(C(=O)NCc3ccc(N(C)C)cc3)c3occc23)c(C)c1	x	8.9µM	x	x	x	x
CC1=C(c2ccc(C)cc2)[N+](=O)C(C)(C)N1[O-]	78	u	n	n	19	u
N#CCc1cc2ccc3cccc4ccc(c1)c2c34	n	n	n	n	n	n
COC(=O)N(C)c1nc2ccccc2s1	n	n	n	n	36	n
O=C(COc1ccccc1F)Nc1ccc(-c2nc3ccccc3s2)cc1	x	x	n	n	x	n
COc1ccc(C2CC(c3cccs3)=NN2C(=O)CSc2nc(=O)n3ccc(C)cc3n2)cc1 (stereo not drawn)	x	n	n	12µM	x	u
CCOC(=O)C1CCN(C(=O)c2cc3c(=O)n4cccc(C)c4nc3s2)CC1	n	n	n	n	n	n
Cn1cnnc1SCC(=O)c1c[nH]c2ccccc12	n	n	n	n	n	x
CCC(C)(C)NC(=O)Cc1ccc(Cl)cc1	n	n	n	n	25	n
O=c1oc2ccccc2c(O)c1C=Nc1cccnc1	n	n	n	n[1.15 µM]	n	n
COc1ccc(C(=O)N2N=C(c3cccs3)CC2c2ccccc2O)cc1 (stereo not drawn)	n	n	n	u	n	u
OCCn1nc(-c2ccccc2)cc1-c1ccccc1	n	n	n	n	n	u
COc1cc(/C=C2\SC(=Nc3ccccc3)N(CCc3c[nH]c4ccccc34)C2=O)ccc1OC(C)C(=O)O (stereo not drawn)	n	n	n	10µM	n	5.2µM
COc1cc(C(C)=O)ccc1Oc1ccc(S(=O)(=O)N2CCOCC2)cn1	x	n	n	n	x	n
O=C(Nc1ccccc1)c1cccn(Cc2ccccc2)c1=O	98	n	n	n	34	n
COc1ccc(C(=O)NC(=S)Nc2ccccc2F)cc1	67	n	n	n	56	u
Cc1sc2nc(-c3cccs3)oc(=O)c2c1C	136	n	n	n[0.00184 µM]	43	n
Cc1nc(N)ncc1C(=O)Nc1ccccc1	n	n	n	n	n	n
O=c1oc(-c2cccs2)nc2scc(-c3cccs3)c12	n	n	n	n	14	x
CSC(=NC#N)N1CCN(c2ccc([N+](=O)[O-])cc2)CC1	n	n	n	u	n	n
COc1ccc(-n2nc(C(=O)NCC(=O)N3CCCC3)c3ccccc3c2=O)c(OC)c1	n	n	n	n	n	n
COc1ccc(N2C3=C(CC4=C2CC(C)(C)CC4=O)C(=O)CC(C)(C)C3)cc1	n	n	n	9.3µM	n	13µM
SMILES	Shiga toxin inh	AMA1-RON2 inh	SARS PLP yeast	Pf growth 48h	CHX counter	Pf growth 96h
COCCn1c(N2CCCC2)nc2c1c(=O)[nH]c(=O)n2C	n	n	n	13µM	n	n
O=C1CN(c2ccccc2)C(=S)N1C(=O)c1ccccc1	47.4	n	n	n	46.4	n
COCCn1c(C)cc(C(=O)CSc2ncn[nH]2)c1C	71.2	n	n	n	36.0	n[5.75 µM]
COc1ccc([C@]2(C(C)C)ON(c3ccccc3C(F)(F)F)C2=O)cc1	x	n	n	1µM	x	2.1µM
C=C[C@H]1CN2CC[C@H]1C[C@@H]2[C@@H](O)c1ccnc2ccccc12	x	n	x	0.033µM	x	0.0041µM
CCCC(=O)Nc1nc(-c2ccc(Cl)s2)cs1	n	n	n	n	38	n
COc1cc(C(=O)NCc2nnc(SCC(=O)N3CCCC3)o2)cc(OC)c1OC	n	n	n	n	n	n
CCn1cc(C(=O)NCc2ccc3c(c2)OCO3)c(=O)c2cc(S(=O)(=O)N3CCOCC3)ccc21	n	n	n	u	n	u
